Bioassay records: PubChem BioAssay, National Center for Advancing Translational Sciences (NCATS)
FLuc modulator: counter-screen for miR-21 project: firefly luciferase inhibitors or activators | P08659 | purified FLuc, Km substrates, luminescence inhibition | hit rate 6.9% among 360,000 | Potency, µM (titrated, usually from 57.5 µM), inactives show at the top dose activity change, negative = inhibition, actives largely listed as inhibitors;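 also: plate controls were vehicle for no effect and reference inhibitor for full effect; nearly all actives have a fitted effect of over 55% in size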
Target sequence (P08659 whole entry, looked up): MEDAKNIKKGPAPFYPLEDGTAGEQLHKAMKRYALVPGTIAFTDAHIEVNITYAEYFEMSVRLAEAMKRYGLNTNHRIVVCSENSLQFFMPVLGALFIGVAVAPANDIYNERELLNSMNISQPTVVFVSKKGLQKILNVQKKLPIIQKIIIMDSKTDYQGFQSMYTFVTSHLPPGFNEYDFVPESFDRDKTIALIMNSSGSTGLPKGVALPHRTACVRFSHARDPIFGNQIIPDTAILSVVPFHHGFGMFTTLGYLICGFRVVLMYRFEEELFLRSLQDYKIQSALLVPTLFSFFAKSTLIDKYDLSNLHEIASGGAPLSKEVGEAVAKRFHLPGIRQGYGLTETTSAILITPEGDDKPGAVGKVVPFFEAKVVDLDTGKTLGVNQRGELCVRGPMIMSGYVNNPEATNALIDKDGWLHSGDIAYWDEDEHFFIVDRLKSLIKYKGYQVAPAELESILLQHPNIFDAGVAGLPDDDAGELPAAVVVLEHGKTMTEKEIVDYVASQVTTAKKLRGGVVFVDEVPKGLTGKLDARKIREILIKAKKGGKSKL
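Biochemical qHTS of compounds, final roughly 60 µM downward over six points, against 10 nM purified firefly luciferase using Km concentrations of substrates (10 uM D-luciferin, 10 uM ATP) in Tris acetate pH 7.5 buffer; luminescence output.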
Luc counter: blocks Kinase-Glo luciferase, a counter-screen artifact; Q27757; Kinase-Glo luciferase, ATP luminescence, 8 min; Potency, µM (titrated, usually from 38.3 µM), inactives show top-dose activity change, negative = inhibition, hits mostly inhibitors; hit rate 0.28% among 200,000; also: % is scaled to controls: 0 for no effect and ±100 for the full control effect; nearly all actives have a fitted effect of over 60% in size
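Recombinant Kinase-Glo luciferase, 10 uM ATP (linear range), luciferin; imidazole pH 7.2 / KCl / MgCl2 / Tween / BSA buffer; 8 min RT; luminescence.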
ELG1 genotoxic: genotoxicity induction in ELG1-luciferase HEK293T cells; HEK293T ELG1-luciferase reporter, luminescence, 16 h; Potency, µM (doses to about 46 µM), for the others: at the highest dose activity change, positive = activation, most hits filed as activators; hit rate 1.3% among 330,000; AID 504466; also: % of control where 0% means no effect; nearly all actives have a fitted effect of over 60% in size
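Reporter readout depends on ELG1 protein level, which increases with genetic stress. After 16 hr compound exposure at 37 °C, luciferase activity was quantified using ONE-Glo.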
NPC1 promoter act: activates the NPC1 promoter | Huh7 NPC1 promoter luciferase reporter, 24 h | Potency, µM (doses to about 9.22 µM), for the others: top-dose activation, usual class: activators | hit rate 2.4% among 320,000 | AID 485313; also: % of control where 0% means no effect; nearly all actives have a fitted effect of over 60% in size
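Cells: Huh7 expressing luciferase under the NPC1 promoter, 1500/well. Seeded 2 h, compound added, incubated 24 h at 37 °C. Luciferase reagent, 10 min ambient, then luminescence.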
SMN2 splice up: SMN2 splice variant enhancement | Potency, µM (doses to about 46.1 µM), for inactives: top-dose activity change, positive = activation, actives largely listed as activators | AID 1458 | HEK293 SMN2-luciferase splicing reporter, luminescence, 30-36 h | hit rate 2.8% among 210,000; also: % of control where 0% means no effect; nearly all actives have a fitted effect of over 55% in size
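HEK293 cells carry an SMN2 minigene-luciferase reporter in which exon 7 inclusion puts luciferase in frame. Cells were seeded at 2000 cells/well, attached for 10-12 hours, then exposed to compounds for 30-36 hours at 37C before ONE-Glo luminescence.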
Rab9 promoter act: Rab9 promoter activation | Huh7 Rab9 promoter-luciferase reporter, luminescence, 24 h | Potency, µM (doses to about 9.22 µM), for inactives: at the highest dose activation, negative = inhibition, most hits filed as activators | hit rate 2.8% among 320,000 | AID 485297; also: % of control where 0% means no effect; nearly all actives have a fitted effect of over 60% in size
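Using Huh7 cells stably transfected with Rab9 promoter–luciferase, compounds were incubated 24 h at 37 °C, 5% CO2; luciferase luminescence was read 10 min after reagent addition.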
* = called active by the depositor; ? = inconclusive; · = no result given; [ ] = another dose, or the depositor's remark. In the library only some 7.5% were active in any assay of this set; here they are far more common. Calls follow the shape of the dose curve; as a rule, active = well fitted curve in the direction sought with a large enough effect; inconclusive = small, poorly fitted or top-dose-only effect, or another doubt; inactive = no such curve, though single readings can be large; an effect the other way counts as inactive or inconclusive. Potency is read from the fitted curve at half-maximal effect.

SMILES	FLuc modulator	Luc counter	ELG1 genotoxic	NPC1 promoter act	SMN2 splice up	Rab9 promoter act
COc1ccc(-c2cccc(NS(=O)(=O)c3ccc(C)s3)c2)nn1	-19.1%	·	·	·	·	·
CC(C)(C)C(=O)Nc1ccc(-c2nc3ccccc3c(=O)o2)cc1	0.107µM*	-21.7%	5.8%	15.2%	·	21.0%
Cc1ccc(C)c(OCc2cc(C(=O)N3C[C@@H](C)O[C@@H](C)C3)no2)c1	6.01µM*	·	?	2.24µM*	·	1.58µM*
COC(=O)Nc1ccc2c(c1)ncn2C1CCCCC1	16.9µM*	-8.6%	11.8%	15.9%	1.3%	0.4%
CCCCCCCCCC(=O)N/N=C/c1ccc(C)s1	5.6%	-4.8%	?	-0.4%	·	2.6%
O=C(Nc1ccc(-c2cn3ccsc3n2)cc1)C1COc2ccccc2O1 (stereo unspecified)	26.9µM*	-2.7%	-0.6%	?	8.7%	3.16µM*
CC(=O)c1cccc(NC(=O)c2cc(-c3ccco3)on2)c1	2.39µM*	·	?	-3.4%	·	3.5%
COc1cccc(C(=O)Nc2ccc(F)cc2F)c1	?	-14.5%	?	?	12.6µM*	?
CC1CCc2c(sc3nc(SCC(=O)NCc4ccco4)nc(N)c23)C1 (stereo unspecified)	4.78µM*	-4.0%	13.9%	12.9%	-20.8%	2.9%
c1ccc(-c2nnc(-c3ccncc3)o2)cc1	?	-14.6%	11.5%	?	17.9%	3.16µM*
O=C(COc1ccc(F)cc1)OCc1cc(=O)n2nc(C3CCCCC3)sc2n1	-1.1%	·	·	·	·	·
Cc1ccc(S(=O)(=O)N(C)C)cc1NC(=O)COC(=O)/C=C/c1ccc(F)cc1	1.2%	·	-6.5%	-1.6%	·	1.1%
CCOC(=O)CSc1nnc(-c2ccc(OC)cc2)o1	16.9µM*	·	·	·	-0.3%	·
CCc1ccc2oc(-c3ccc(C)c(NC(=O)Cc4ccccc4)c3)nc2c1	4.78µM*	·	·	·	23.1%	·
O=C(Nc1ccccc1-c1nc2ccccc2s1)c1cccnc1	3.6%	5.3%	-2.1%	-3.2%	1.6%	-8.2%
CCCOc1ccccc1/C=C(\C#N)C(=O)Nc1cccnc1	19µM*	·	?	8.3%	·	28.0%
Nc1ccccc1-n1c(=O)n(Cc2ccccc2F)c(=O)c2[nH]cnc21	-1.2%	·	3.6%	0.9%	·	2.0%
O=C(/C=C/c1c(F)cccc1Cl)Nc1ccncc1	7.57µM*	-0.4%	15.7%	29.2%	-22.6%	?
O=C(C[n+]1ccc(C(=O)NCc2ccccc2)cc1)c1ccc(Cl)cc1	0.3%	·	1.6%	0.1%	·	8.7%
CCCn1nnc(NC(=O)c2cc3ccccc3o2)n1	19µM*	-7.5%	5.8µM*	2.51µM*	10µM*	?
CC(C)(C)c1ccc(C(=O)N2CCCC2)s1	15.1µM*	·	?	-6.9%	·	18.7%
COc1cccc(COc2ccc3c(C)cc(=O)oc3c2)c1	3.01µM*	·	7.3µM*	2.24µM*	·	2.82µM*
Cc1cccc(NC(=S)NC(=O)/C=C/c2ccco2)c1	?	0.5%	?	-29.5%	6.6%	-9.9%
Cc1ccc(NC(=O)Cn2c(-c3ccc4c(c3)OCO4)cn(-c3ccccc3)c2=O)cc1	12µM*	·	·	·	?	·
O=C(NCc1ccccc1)C(c1ccc(Cl)cc1)N(C(=O)c1csnn1)C1CC1 (stereo unspecified)	1.0%	·	-4.2%	-3.3%	·	-8.6%
SMILES	FLuc modulator	Luc counter	ELG1 genotoxic	NPC1 promoter act	SMN2 splice up	Rab9 promoter act
CCOc1cc(/C=C2/C(=O)NN(c3cccc(Cl)c3)C2=O)ccc1O	23.9µM*	·	-2.9%	-0.1%	·	-0.4%
Cc1ccc(NC(=O)COc2ccc(Br)cc2CO)cc1	13.5µM*	-0.9%	18.2%	21.4%	-25.2%	21.1%
O=C(CSc1nnc(CNC(=O)c2ccccc2)n1-c1cccc(Cl)c1)Nc1ccccc1F	1.5%	·	·	·	18.1%	·
Cc1ccc(OCCSc2nc3ccccc3n2CC(=O)N2CCCCC2)c(C)c1	-1.6%	·	·	·	·	·
COc1cccc(-c2cc3nc4c(c(N5CCC6(CC5)OCCO6)n3n2)CCC4)c1	26.9µM*	2.3%	-7.9%	-8.0%	-7.6%	-0.6%
Cc1cc(=O)oc2cc(OCCc3ccccc3)ccc12	12µM*	·	?	14.4%	·	?
COc1ccc(-c2cc(=O)n3[nH]cnc3n2)cc1	15.1µM*	·	·	·	·	·
COc1ccc(C(=O)Nn2c(SCc3ccc([N+](=O)[O-])cc3)nc3ccccc3c2=O)cc1	12µM*	-17.5%	?	2.51µM*	-7.6%	3.98µM*
O=C(/C=C/c1ccco1)Nc1nc(-c2ccccn2)cs1	21.3µM*	-3.0%	-0.4%	?	?	?
O=C(CCCn1c(=O)[nH]c2ccsc2c1=O)N1CCN(c2cccc(C(F)(F)F)c2)CC1	-1.8%	·	·	·	0.5%	·
CCC(=O)N1CCN(c2ccc(NC(=O)c3ccc([N+](=O)[O-])o3)cc2)CC1	0.4%	-2.3%	0.9%	-6.2%	8.2%	3.9%
COc1ccc(-c2nc3c(c4c2C[C@H](c2ccccc2)OC4)CN(C(=O)Cc2cccs2)CC3)c(C)c1	·	-2.3%[7.66 µM]	·	·	1.6%[9.22 µM]	·
CCc1c(C)sc2c1CCN(Cc1cccc(OC)c1)C2c1ccccc1 (stereo unspecified)	0.5%	·	·	·	·	·
CC(=O)Nc1nc2cc3c(cc2s1)OCO3	19µM*	-16.0%	?	?	?	3.98µM*
COc1ccc(/C=N/NC(=O)c2cccc(Br)c2)cc1CSc1ccccn1	-6.9%	2.8%	0.4%	2.3%	-12.3%	-6.0%
CCOc1ccc(NC(=O)C2CCCN(S(=O)(=O)c3cccc4nonc34)C2)cc1 (stereo unspecified)	-4.6%	·	·	·	-3.2%	·
CCc1ccccc1Nc1nn2c(=O)c3ccc(C(=O)NC(C)c4ccccc4)cc3nc2s1 (stereo unspecified)	-3.3%	·	·	·	·	·
CC1=NN(c2ccccc2)C(=O)/C1=C\c1cc(C)n(-c2cccnc2)c1C	2.69µM*	·	9.3%	-5.3%	·	-6.9%
CC12CN3CC(c4ccccc4)(CN(C1)C3c1ccc(Cl)cc1)C2=O (stereo unspecified)	4.2%	·	·	·	5.3%	·
CCCCN(C)S(=O)(=O)c1cc(-c2nnc3c4ccccc4c(C)nn23)ccc1C	-5.8%	·	·	·	·	·
Cc1c(OC(C)C(=O)NCc2ccncc2)ccc2c3c(c(=O)oc12)CCCC3 (stereo unspecified)	4.6%	·	-17.5%	-4.3%	·	2.3%
COC(=O)c1scc(-c2ccc(C)cc2)c1S(=O)(=O)Nc1cc(C)c(Cl)cc1OC	-7.7%	·	·	·	·	·
Cc1ccc(CN(Cc2cccn2-c2nnc(N3CCCC3=O)s2)C(=O)Nc2ccccc2Cl)cc1	-4.9%	·	·	·	-2.6%	·
CSc1ccccc1NC(=O)C(=O)c1c[nH]c2ccccc12	15.1µM*	-0.3%	12.3%	25.8%	?	?
